# This is part of a sample that, as a whole, favours compounds with a hit. Of some 79,000 tested, about 15% had one in any assay. The source made the active and inactive calls. No stated cut-off is given here; in the data, active means growth inhibition above about 70%; inactive means the rest.
# Assay: NCI Yeast Anticancer Drug Screen. Data for the sgs1 mgt1 strain (AID 161);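 further: 0% = growth of cultures given vehicle only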
# Settings: S. cerevisiae sgs1 mgt1 strain, at 50.0 µM, hits give high values
# Procedure, shortened: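 Test agents were incubated with a DNA-repair-mutant yeast strain. Growth was then read and compared against vehicle-treated controls.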
row,SMILES,growth inhibition
1,CCCCCCCCCCCCCCCCCCCCOC1OC(COC(C)=O)C(OC(C)=O)C(OC(C)=O)C1OC(C)=O (stereo not given),-16.9% (inactive)
2,O=C1/C(=C/c2ccc(Cl)cc2)CCC1CCN1CCOCC1 (stereo not given),51.2% (inactive)
3,Nc1ccc2c(c1)NCC2,-17.1% (inactive)
4,N#CCCN(C1=NN(C(=O)CC(=O)Nc2cccc(Cl)c2)C(c2ccccc2)C1)c1ccccc1Cl (stereo not given),-16.1% (inactive)
5,COC1=NCc2ccccc2-c2ccccc21,-17.9% (inactive)
6,CNc1nnnn1C1OC(CO)C(O)C1O (stereo not given),-9.6% (inactive)
7,Cc1cc(C(=O)NN)no1,-3.9% (inactive)
8,Cn1c(=O)c2c(nc(CCCCCCCCc3nc4c(c(=O)n(C)c(=O)n4C)n3C)n2C)n(C)c1=O,-24.8% (inactive)
9,S=C1Cc2c([nH]c3ccccc23)-c2ccccc2N1,-8.85% (inactive)
10,CCC1OC(=O)CC(O)C(C)C(OC2OC(C)CC(N(C)C)C2O)C(CC=O)CC(C)C(=O)/C=C/C2(C)OC2C1C (stereo not given),-11.3% (inactive)
11,CC(C)CCC(=O)OC/C(=N\Nc1ccc([N+](=O)[O-])cc1[N+](=O)[O-])c1ccc(-c2ccccc2)cc1,-15.8% (inactive)
12,CC(O)CN1CCCC1 (stereo not given),-4% (inactive)
13,COc1cc(CC2C(=O)OCC2C2(c3ccc4c(c3)OCO4)SCCCS2)cc(OC)c1OC (stereo not given),0.15% (inactive)
14,O=C1CN(C(=O)Nc2ccccc2)c2ccccc2N1,-8.3% (inactive)
15,COc1cc(CCl)c(OC)cc1Cl,-1.4% (inactive)
16,CN(C)CCCN1c2ccccc2Sc2cnccc21,-0.2% (inactive)
17,O=C1CSc2nc3ccc(Br)cc3c(=O)n21,11.2% (inactive)
18,CC(C)(C)c1ccnc(C(O)(C(F)(F)F)C(F)(F)F)c1,-12.2% (inactive)
19,N/C(=N\N=C\C1CC2C=CC1C2)NO (stereo not given),-9.8% (inactive)
20,CC1SC2=NC3=C(c4ccccc4C3=O)C(c3ccc(Br)cc3)N2C1=O (stereo not given),-36.3% (inactive)

row,SMILES,growth inhibition
1,CC(C)C(O)C[N+](=O)[O-] (stereo not given),20.3% (inactive)
2,Cc1cc2nc3c(=O)[nH]c(=O)nc-3n(CCOC(=O)CCC(=O)O)c2cc1C,10.5% (inactive)
3,Cc1cc(=O)c2c(Br)ccc(Br)c2[nH]1,-1.1% (inactive)
4,CC(C=O)CCC(C)(O)C=O (stereo not given),-7% (inactive)
5,c1ccc(CC2=NCCc3ccccc32)cc1,-3.3% (inactive)
6,NC(=O)c1ccccc1NC(=O)C(=O)C(c1cnc2ccc([N+](=O)[O-])cc2n1)[N+](=O)[O-] (stereo not given),19.6% (inactive)
7,CCCOC(=O)CC(CC(=O)OCCC)C(=O)OCCC,-3.75% (inactive)
8,CN(C)NC1=C([N+](=O)[O-])C=NN(c2ccccc2)C1,13.4% (inactive)
9,O=C1c2ccc3ccccc3c2C(=O)c2ccc3ccccc3c21,-3.65% (inactive)
10,Clc1nnc(-c2ccccc2)s1,19.9% (inactive)
11,CCCCc1ccc2[n+](c1)C(C(=O)OCC)=PC2 (stereo not given),-21.4% (inactive)
12,COC(=O)/C(=N/O)C(C(=O)C=C(C)C)C(=O)C(=O)Nc1nc2ccc([N+](=O)[O-])cc2s1 (stereo not given),10% (inactive)
13,COCOS(C)(=O)=O,-2.85% (inactive)
14,COC(=O)C1CC[N-]CC1.COC(=O)C1CC[N-]CC1.[Cl][Pt+2][Cl],-6.8% (inactive)
15,Cc1cccc(C)[n+]1[O-],-6.9% (inactive)
16,NC(=S)n1nc(-c2ccccc2)c(N=Nc2ccccc2[N+](=O)[O-])c1-c1ccccc1,-3.15% (inactive)
17,NC(CSC(=O)c1ccccc1)C(=O)O (stereo not given),-19.8% (inactive)
18,CCCCCCCCCCCCSC(=O)NCCC,1.6% (inactive)
19,O=[N+]([O-])c1cc(N(c2ccccc2)c2ccccc2)cc([N+](=O)[O-])c1,-30.4% (inactive)
20,N#CC(CC(=O)NN)C(=O)NN (stereo not given),-21% (inactive)
